According to PubChem BioAssay (NCI):
This is part of a sample that, as a whole, favours compounds with a hit. Of some 83,000 tested, about 20% had one in any assay.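 Note: values are percent growth. 100 is the growth of untreated cells, values between 100 and 0 indicate rising inhibition; between -100 and 0 indicates cell death.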 Active and inactive are the calls of the source. Rule for the calls: active = growth percent below 10; inactive = the rest.

Experiments:
Assay in all cases: NCI-60 one-dose screen, 48 h (100 = growth as untreated, 0 = no growth, -100 = all killed)
Conditions in all cases: 10 µM unless noted
[1] = tested on: HCT-15 colon
[2] = tested on: HT29 colon
[3] = tested on: SNB-75 CNS
[4] = tested on: SNB-19 CNS
[5] = tested on: U251 CNS
[6] = tested on: PC-3 prostate
[7] = tested on: SK-MEL-5 melanoma
[8] = tested on: UACC-62 melanoma
[9] = tested on: LOX IMVI melanoma
[10] = tested on: SK-MEL-28 melanoma
[11] = tested on: SK-MEL-2 melanoma
[12] = tested on: EKVX NSCLC
[13] = tested on: SN12C renal
[14] = tested on: UO-31 renal
[15] = tested on: TK-10 renal
[16] = tested on: ACHN renal
[17] = tested on: CAKI-1 renal
[18] = tested on: CCRF-CEM leukemia
[19] = tested on: A498 renal
[20] = tested on: MOLT-4 leukemia

Measured: growth

CCCCC[n+]1ccc(SCC(=O)N(C)c2ccc(Oc3ccccc3)cc2)c2ccccc21
inactive: [1] 100% | [2] 101% | [3] 115% | [4] 89.1% | [5] 95.8% | [6] 103% | [7] 95.2% | [8] 75.4% | [9] 102% | [10] 108% | [11] 106% | [12] 114% | [13] 95.5% | [14] 86.9% | [15] 99.6% | [16] 107% | [17] 93.5% | [18] 85%

c1ccc(Cn2cnc3ccc(-c4nc(-c5ccc6c(c5)ncn6C5CCCCC5)cn5ccnc45)cc32)cc1
active: [1] -9.03% | [2] -48.7% | [3] -67.4% | [5] -22.8% | [6] -39.5% | [7] -84% | [8] -31.2% | [9] -87% | [10] 0.441% | [11] -36.7% | [12] -12.3% | [13] -35.4% | [14] -51.4% | [15] 5.2% | [19] -71.8% | [18] 5.6% | [20] 4.39%
inactive: [4] 19.6% | [16] 19.9% | [17] 43.3%

CC(=O)Oc1ccc(/C=N/NC(N)=S)nc1
active: [3] 8.77%
inactive: [1] 92% | [2] 94.6% | [4] 102% | [5] 51.7% | [6] 81% | [7] 14.6% | [8] 59.3% | [9] 47.7% | [10] 65.7% | [11] 79.2% | [12] 105% | [13] 73.6% | [14] 52.7% | [15] 108% | [16] 13.2% | [17] 49.8% | [19] 88.6% | [18] 39.3% | [20] 56%

Nc1nc(Nc2ccccc2SSc2ccccc2Nc2nc(N)nc(-c3ccc(C(F)(F)F)cc3)n2)nc(-c2ccc(C(F)(F)F)cc2)n1
active: [14] -84.6% | [17] -20.3%
inactive: [1] 17.2% | [2] 93.3% | [3] 86.2% | [4] 58% | [5] 41.2% | [6] 29.5% | [7] 88.9% | [8] 68.3% | [9] 27.5% | [10] 95.6% | [11] 93.7% | [12] 44.6% | [13] 57.6% | [15] 95.4% | [16] 19.9% | [18] 53.6%

NC(=S)N1N=C(c2ccccc2)CC1c1cn(-c2ccccc2)nc1-c1ccc(OCc2ccccc2)cc1 (stereo unspecified)
inactive: [1] 106% | [2] 95.9% | [3] 95.1% | [4] 97.3% | [5] 97% | [6] 89.2% | [7] 99.4% | [8] 86.3% | [9] 99.3% | [10] 112% | [11] 90.4% | [12] 78.3% | [13] 93.2% | [14] 84.7% | [15] 102% | [16] 100% | [17] 92.7% | [19] 94.5% | [18] 103% | [20] 98.7%

S=c1cc(S)c2cc(Br)ccc2[nH]1
inactive: [1] 99.8% | [2] 96.9% | [3] 105% | [4] 94.1% | [5] 98.3% | [6] 78.8% | [7] 89% | [8] 83.4% | [9] 95.9% | [10] 98% | [11] 93.9% | [12] 105% | [13] 98.8% | [14] 86.8% | [15] 125% | [16] 90.4% | [17] 101% | [18] 100%

COc1ccccc1NS(=O)(=O)c1cccc(C(=O)Nc2ccc(Br)cc2)c1
inactive: [1] 37.8% | [2] 46.6% | [3] 65.9% | [4] 53.4% | [5] 62% | [6] 25.4% | [8] 32.1% | [9] 42.4% | [10] 62.9% | [11] 57.7% | [12] 20.1% | [13] 51.8% | [14] 27.3% | [15] 61.5% | [16] 46.2% | [17] 27.5% | [18] 40.1%
active: [7] -31.7%

Cc1cnc(C(=O)Nc2nc3ccc(S(=O)(=O)Nc4ccc(C(C)(C)C)cc4)cc3[nH]2)cn1
inactive: [1] 18% | [2] 12.8% | [4] 31.6% | [5] 18.9% | [6] 20.8% | [7] 10.9% | [8] 40.2% | [9] 42.3% | [10] 35.8% | [11] 51.1% | [12] 51% | [13] 43.7% | [14] 40.4% | [15] 43.4% | [16] 49.6% | [17] 27.3% | [18] 10.8%
active: [3] 5.59%

CN(C)CC(O)c1ccc(/C=C/c2ccc(Cl)cc2)cc1 (stereo unspecified)
active: [1] -51.7% | [2] -69.5% | [3] -24.8% | [5] -94% | [6] -30.3% | [7] -91.5% | [8] -79% | [9] -54.2% | [10] -88.2% | [11] -63.9% | [13] -12.3% | [14] -67.2% | [15] -91.5% | [16] -50.1% | [17] -46.1% | [18] -43.8% | [20] -29.7%
inactive: [4] 32.1% | [12] 29.7%

N#C/C(=C\c1c(-c2ccccc2)[nH]c2ccccc12)C(=O)c1ccc(Cl)cc1
active: [3] -4.21% | [7] 1.79% | [19] -3.53% | [18] 2.19%
inactive: [1] 31.1% | [2] 17.3% | [4] 55.3% | [5] 18.6% | [6] 32.9% | [8] 28.6% | [9] 44.4% | [10] 50.9% | [11] 74.6% | [12] 48.8% | [13] 66.7% | [14] 47.3% | [15] 68.3% | [16] 48.9% | [17] 59.6% | [20] 45.9%

c1ccc(-c2cn3c(ccc4ccccc43)n2)cc1
inactive: [1] 30.6% | [2] 19.8% | [3] 51.9% | [4] 65% | [5] 51.8% | [6] 72.2% | [7] 27.4% | [8] 43.5% | [9] 52.3% | [10] 68.5% | [11] 40.3% | [12] 73.2% | [13] 60.8% | [14] 48.9% | [15] 89.5% | [16] 79.5% | [17] 38.6% | [18] 65.1%

COc1ccc(C(=O)Cn2c(C(=O)c3ccccc3)nc3ccccc32)cc1
active: [3] -8.26% | [7] -1.14% | [20] 7.92%
inactive: [1] 18.6% | [2] 14.2% | [4] 55.2% | [5] 25.1% | [6] 29.7% | [8] 15.7% | [9] 43.8% | [10] 94.2% | [11] 64.2% | [12] 71.2% | [13] 43% | [14] 32.7% | [15] 59.6% | [16] 46.1% | [17] 24% | [19] 46.8%

O=S(=O)(NCCNc1nccc(-c2c(-c3cccc(F)c3)nc3sccn23)n1)c1ccccc1
inactive: [1] 25.8% | [2] 23.2% | [3] 71.5% | [4] 55.9% | [5] 44% | [6] 33.1% | [7] 19.1% | [8] 24.9% | [9] 36.3% | [10] 54.3% | [11] 51.8% | [12] 53.3% | [13] 40.3% | [14] 15.4% | [15] 59.5% | [16] 26% | [17] 39.1% | [18] 33.6%

Cc1ccccc1NS(=O)(=O)c1cccc(C(=O)Nc2ccc(Br)cc2)c1
active: [7] -38.9% [25 µM]
inactive: [1] 37.3% [25 µM] | [2] 47.8% [25 µM] | [3] 53.7% [25 µM] | [4] 42.9% [25 µM] | [5] 53% [25 µM] | [6] 27.3% [25 µM] | [8] 25.9% [25 µM] | [9] 39.2% [25 µM] | [10] 60% [25 µM] | [11] 42.9% [25 µM] | [12] 16.6% [25 µM] | [13] 42.9% [25 µM] | [14] 22.8% [25 µM] | [15] 55.9% [25 µM] | [16] 47% [25 µM] | [17] 26.2% [25 µM] | [18] 42.4% [25 µM] | [20] 26.9% [25 µM]

Oc1ccc(C(c2ccc(O)cc2)c2ccc(Br)cn2)cc1
inactive: [1] 15.6% | [2] 70.5% | [4] 66.9% | [5] 86.9% | [7] 85.5% | [8] 38.9% | [10] 109% | [11] 31.6% | [14] 53% | [16] 21% | [17] 79.5% | [18] 111% | [20] 101%
active: [3] -10.3% | [6] -17.1% | [9] -12.2% | [12] -37.1% | [13] 1.64% | [15] 4.53%

CN(C)c1ccc(C2C(C#N)=C(/N=C/c3ccccc3)Oc3c2ccc2ccccc32)cc1 (stereo unspecified)
active: [3] -0.718%
inactive: [1] 48% | [2] 69.9% | [4] 74.2% | [5] 74.8% | [6] 50.7% | [7] 71.5% | [8] 49.2% | [9] 54.6% | [10] 80.1% | [11] 70.8% | [12] 73.4% | [13] 78% | [14] 50.6% | [15] 144% | [16] 71.6% | [17] 20.7% | [18] 66.7% | [20] 67.7%
